Compounds with a hit are over-represented: about 5.8% of the library has one in this group of screens.
SW480 rereplic – DNA re-replication induction in SW480 cells; SW480 DNA re-replication, Hoechst DNA content imaging, 48 h; Potency, µM (titrated, usually from 46.1 µM), usual class: activators; actives 1.8% (n = 340,000); also: nearly all actives have a fitted effect of over 55% in size
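Cells (250 per well) received 23 nL compound or DMSO by pin tool and were kept 48 hr at 37 C, 5% CO2. Nuclei were then stained with Hoechst for 40 min and scanned for DNA content.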
PINK1 modulator – PINK1 expression modulation. Potency, µM (highest dose often 76.6 µM), most hits filed as activators. actives 0.2% (n = 410,000). PINK1 immunofluorescence, high-content cytometry, 24 h. AID 624263; active = well fitted activation curve with a large enough effect; inconclusive = small, poorly fitted or top-dose-only effect; cell line not stated here; also: nearly all actives have a fitted effect of over 65% in size
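Stable cell line, 250 cells/well, 12 h attachment; compounds pinned at 5 concentrations, 24 h; CCCP control. Fixed with nuclear dye, primary antibodies 12 h at 10 degrees C, secondary plus cell stain; laser-scanning cytometer read.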
KB-3-1 tox – kills parental KB-3-1 adenocarcinoma cells | KB-3-1 viability, CellTiter-Glo ATP luminescence, 72 h | Potency, µM (highest dose often 46.1 µM), usual class: cytotoxic | AID 1347075 | actives 1.4% (n = 400,000); also: nearly all actives have a fitted effect of over 60% in size
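Using CellTiter-Glo luminescence, growth of non-resistant KB-3-1 adenocarcinoma cells is assessed 72 h after pin-tool compound addition at 37 °C. Normalized responses across the concentration series yield fitted curves.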
MCF10A rereplic – induces DNA re-replication in MCF 10a normal breast cells; actives 2.9% (n = 350,000); MCF 10A DNA re-replication, Hoechst nuclear intensity, 48 h; AID 624296; Potency, µM (doses to about 46.1 µM), usual class: activators; also: nearly all actives have a fitted effect of over 50% in size
KB-V1 MDR tox – kills drug-selected multidrug resistant KB-V1 cells; KB-V1 MDR cells viability, CellTiter-Glo, 72 h; Potency, µM (doses to about 46.1 µM), usual class: cytotoxic; actives 3.4% (n = 400,000); also: nearly all actives have a fitted effect of over 60% in size
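KB-V1, DMEM (no phenol red) + 10% FBS; cpd pin-transferred, titration series; 72 h, 37 degrees C; CellTiter-Glo, luminescence. Data normalized, curve-fit.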
ALOX12 inh – ALOX12 (human) lipoxygenase inhibition. P18054. purified 12hLO, xylenol orange hydroperoxide absorbance. Potency, µM (highest dose often 108 µM), most hits filed as inhibitors. actives 1.1% (n = 580,000)
Target sequence (P18054 whole entry, looked up): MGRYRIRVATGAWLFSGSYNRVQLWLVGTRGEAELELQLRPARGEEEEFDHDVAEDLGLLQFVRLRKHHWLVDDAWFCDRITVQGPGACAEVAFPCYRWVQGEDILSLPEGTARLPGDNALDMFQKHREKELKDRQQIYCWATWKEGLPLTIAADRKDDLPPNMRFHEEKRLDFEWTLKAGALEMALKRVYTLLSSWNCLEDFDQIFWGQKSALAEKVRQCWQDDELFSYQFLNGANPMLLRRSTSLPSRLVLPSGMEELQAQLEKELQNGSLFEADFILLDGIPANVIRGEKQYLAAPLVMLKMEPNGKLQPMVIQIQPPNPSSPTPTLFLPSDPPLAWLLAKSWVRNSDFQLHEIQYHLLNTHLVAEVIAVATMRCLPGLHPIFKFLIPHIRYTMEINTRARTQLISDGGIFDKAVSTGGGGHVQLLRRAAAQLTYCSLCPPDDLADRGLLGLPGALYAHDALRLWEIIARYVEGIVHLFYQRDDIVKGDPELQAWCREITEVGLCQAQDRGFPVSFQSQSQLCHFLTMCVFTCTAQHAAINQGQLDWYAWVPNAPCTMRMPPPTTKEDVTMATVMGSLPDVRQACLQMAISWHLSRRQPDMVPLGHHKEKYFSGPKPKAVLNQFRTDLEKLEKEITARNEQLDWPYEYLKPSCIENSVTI
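Purified human 12hLO (150 nM final) in 25 mM Hepes, 0.01% Triton X-100, pH 7.0 was preincubated 15 min at room temperature with compound. Then 40 uM arachidonic acid was added, 30 min. Hydroperoxide was read by Fe-XO absorbance ratio 573/405 nm.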
Numbers stand for hits. Unless noted, calls follow the shape of the dose curve; as a rule, active = well fitted curve in the direction sought with a large enough effect; inconclusive = small, poorly fitted or top-dose-only effect, or another doubt; inactive = no such curve, though single readings can be large; an effect the other way counts as inactive or inconclusive.

`CC(C)n1nc(C(=O)NCCCC(=O)O)c2ccccc2c1=O` gave ALOX12 inh inactive.
`O=C(NCc1cccs1)c1cc(-c2ccccc2)nc2ccccc12` gave SW480 rereplic inactive, PINK1 modulator inactive, KB-3-1 tox inactive, MCF10A rereplic inconclusive, KB-V1 MDR tox inconclusive and ALOX12 inh inactive.
Screening CN(C)CCNC(=O)c1cc(-c2ccccc2F)cc2c1OCCN2Cc1cccnc1 returned ALOX12 inh inactive.
For O=C(NNC(=O)c1cc(Br)ccc1O)c1csc(N2CCOCC2)n1 the results were SW480 rereplic 4.11µM, PINK1 modulator inactive, KB-3-1 tox inconclusive, MCF10A rereplic inactive and KB-V1 MDR tox inconclusive.
COc1ccc(/C=C\C(=O)c2c(O)ccc3c(C)cc(=O)oc23)cc1 was read as SW480 rereplic inactive, PINK1 modulator inactive, KB-3-1 tox 23.1µM, MCF10A rereplic inconclusive, KB-V1 MDR tox inconclusive and ALOX12 inh inactive.
For N#CC1=C2SCN(c3ccc(F)cc3)CN2C(=O)CC1c1cccc(F)c1 (centres undefined) the results were SW480 rereplic inactive, PINK1 modulator inactive, KB-3-1 tox inactive, MCF10A rereplic inactive, KB-V1 MDR tox inactive and ALOX12 inh 6.31µM.
`CCc1ccc(OCC(=O)N2CCc3ccccc32)cc1` gave SW480 rereplic inactive, PINK1 modulator inactive, KB-3-1 tox inactive, MCF10A rereplic inactive, KB-V1 MDR tox inactive and ALOX12 inh inactive.
For Cc1ccc(CNC(=O)Cc2csc(-c3ccccn3)n2)cc1F the results were ALOX12 inh inactive.
`CCN(CC)C(=O)Oc1cc(=O)n2c3c(cccc13)CCC2` gave SW480 rereplic inactive, PINK1 modulator inactive, KB-3-1 tox inactive, MCF10A rereplic inactive, KB-V1 MDR tox 16.4µM and ALOX12 inh inactive.
For COc1ccccc1NC(=O)c1ccc(NC(=O)Cn2nc(C(=O)O)c3ccccc3c2=O)cc1 the results were ALOX12 inh inactive.
`O=C(NCc1cccs1)C1Cc2c(-c3ccc(Cl)cc3)ccnc2O1` (centres undefined) gave PINK1 modulator inactive, KB-3-1 tox 2.06µM, KB-V1 MDR tox inconclusive and ALOX12 inh inactive.
For COc1ccc(-n2nnnc2C(C)(C)Nc2ccc(C)cc2)cc1 the results were ALOX12 inh inactive.
`Cc1ccc(C(=O)c2ccccc2C(=O)OCC(=O)Nc2cccc([N+](=O)[O-])c2)cc1` gave SW480 rereplic inactive, PINK1 modulator inactive, KB-3-1 tox inactive, MCF10A rereplic inactive, KB-V1 MDR tox 23µM and ALOX12 inh inactive.
Cc1ccc(OCC(=O)c2cc(C)n(-c3ccccc3)c2C)c([N+](=O)[O-])n1 was read as SW480 rereplic inactive, PINK1 modulator inactive, KB-3-1 tox 8.2µM, MCF10A rereplic inconclusive, KB-V1 MDR tox 21µM and ALOX12 inh inactive.
For CCCn1nnc(NC(=O)/C=C/c2ccco2)n1 the results were SW480 rereplic 21µM, PINK1 modulator inactive, KB-3-1 tox inactive, MCF10A rereplic inactive, KB-V1 MDR tox inactive and ALOX12 inh inactive.
Screening Cc1ccccc1NC(=O)CSc1ccc(-c2ccco2)nn1 returned SW480 rereplic inactive, PINK1 modulator inactive, KB-3-1 tox inactive, MCF10A rereplic inactive, KB-V1 MDR tox inactive and ALOX12 inh inactive.
For Fc1ccc(-c2nc3ccc(Br)cn3c2Cc2ccccc2C(F)(F)F)cc1 the results were PINK1 modulator inactive, KB-3-1 tox inactive, KB-V1 MDR tox inconclusive and ALOX12 inh 18µM.
For COc1ccc(/C=C2\SC(c3ccc(C)cc3)=NC2=O)cc1OC the results were SW480 rereplic inactive, PINK1 modulator inactive, KB-3-1 tox inactive, MCF10A rereplic inactive, KB-V1 MDR tox inactive and ALOX12 inh inconclusive.
CN(C)c1nc(N/N=C/c2ccccc2O)nc(Nc2ccc(F)cc2)n1 was read as SW480 rereplic 5.8µM, PINK1 modulator inactive, KB-3-1 tox inconclusive, MCF10A rereplic 10.3µM, KB-V1 MDR tox inconclusive and ALOX12 inh inactive.
Screening Cc1ccc(S(=O)(=O)NC(=O)Nc2cc(C)ccc2F)cc1 returned SW480 rereplic inactive, PINK1 modulator inactive, KB-3-1 tox inactive, MCF10A rereplic inactive, KB-V1 MDR tox inactive and ALOX12 inh inactive.
CC(=O)c1ccc(N/C=C\C(=O)c2ccc(C)cc2)cc1 was read as SW480 rereplic inactive, PINK1 modulator inactive, KB-3-1 tox inactive, MCF10A rereplic inactive, KB-V1 MDR tox inactive and ALOX12 inh inactive.
`CCN=c1scc(-c2ccccc2)n1/N=C/c1ccccn1` gave SW480 rereplic inactive, PINK1 modulator inactive, KB-3-1 tox 8.2µM, MCF10A rereplic 21µM and KB-V1 MDR tox inconclusive.
For CNC(=O)NCC12CC3CC(CC(C3)C1)C2 the results were SW480 rereplic inactive, PINK1 modulator inactive, KB-3-1 tox inactive, MCF10A rereplic inactive, KB-V1 MDR tox inactive and ALOX12 inh inactive.
Screening CNC(=O)CCn1ncc2cc(OCc3ccccc3-c3ccc(F)cc3C)ccc21 returned ALOX12 inh 63µM.
For COc1cc(-c2nnc3sc(C4CCCCC4)nn23)cc(OC)c1OC the results were SW480 rereplic inactive, PINK1 modulator inactive, KB-3-1 tox inconclusive, MCF10A rereplic 20.6µM and KB-V1 MDR tox 18.4µM.
`O=C1NC(=S)S/C1=C\c1coc2ccc(O)cc2c1=O` gave SW480 rereplic inconclusive, PINK1 modulator inactive, KB-3-1 tox inactive, MCF10A rereplic inactive, KB-V1 MDR tox inactive and ALOX12 inh inconclusive.
`CCCC(=O)NNC(=S)NC(C)C` gave ALOX12 inh inactive.
Screening CC1(C)Cc2c(c(N3CCOCC3)nc3snc(Br)c23)CO1 returned SW480 rereplic inactive, PINK1 modulator inactive, KB-3-1 tox inactive, MCF10A rereplic inactive, KB-V1 MDR tox inactive and ALOX12 inh inactive.
Screening CN(C)S(=O)(=O)c1cccc(NC(=O)CSc2nnnn2-c2ccccc2)c1 returned SW480 rereplic inactive, PINK1 modulator inactive, KB-3-1 tox inactive, MCF10A rereplic inactive, KB-V1 MDR tox 10µM and ALOX12 inh inactive.
`CC1(C)CC(NC(=S)NC2CCCCC2)CC(C)(C)N1` gave ALOX12 inh inactive.
